Records with an inconclusive call do not appear. The source made the active and inactive calls. Rule as the data show it, unless noted: active = inhibition above about 80%; inactive = the rest.
Assays:
[1] = viability loss in pontine glioma line – cell-based, SU-DIPG-XIII, MIPE5.0, CellTiter-Glo, qHTS, dose response (AID 1347064; cut-off not given, nearly all actives have AC50 up to about 23 µM;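 also: cells exposed to compound for 48 hours before the viability read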); conditions: CellTiter-Glo ATP luminescence
[2] = viability loss in pontine glioma line – cell-based, SU-DIPG-XXV, MIPE5.0, CellTiter-Glo, qHTS, dose response (AID 1347065; cut-off not given, nearly all actives have AC50 up to about 26 µM;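 also: cells exposed to compound for 48 hours before ATP readout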); conditions: CellTiter-Glo ATP luminescence
[3] = JHH-DIPG-1 glioma cell viability, MIPE5.0 library, CellTiter-Glo luminescence, qHTS (AID 1347067; cut-off not given, nearly all actives have AC50 up to about 26 µM;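 also: cells exposed to compound for 48 hours before readout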); conditions: JHH-DIPG-1 glioma viability, CellTiter-Glo ATP luminescence
[4] = growth inhibition of DIPG cells – cell-based, MIPE5.0 library, qHTS (AID 1347068; cut-off not given, nearly all actives have IC50 up to about 30 µM;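 also: cells exposed to compound for 48 hours before viability readout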); conditions: SU-DIPG-XXV viability
[5] = growth inhibition, single agent or in combination, cell-based, chromothripsis tumors, cisplatin or BGB combos (AID 1671449); conditions: LFS_MB_P medulloblastoma cells;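 also: cells exposed for 96 hours; 0% = vehicle DMSO and 100% = killing by high DMSO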
[6] = growth inhibition, single agent and combos, cell-based, chromothripsis tumors, cisplatin or BGB combos (AID 1671450); conditions: HDN33 neuroblastoma cells, stronger effect = higher value;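 also: cells exposed to compound for four days; 0% = vehicle DMSO and 100% = cell killing by high DMSO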
[7] = growth inhibition, single agents and combos, ICB984, cell-based, cisplatin or BGB combos, synergistic combos for chromothripsis tumors (AID 1671451; call rule not given here;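 also: cells exposed for 96 hours before readout; 0% = vehicle DMSO and 100% = killing by high DMSO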); conditions: ICB984 medulloblastoma cells, drug combinations, stronger effect = higher value
[8] = growth inhibition, single agents and combos, LFS_MB_1R, cell-based, cisplatin or BGB combos, synergistic combos for chromothripsis tumors (AID 1671452); conditions: LFS_MB_1R medulloblastoma cells, stronger effect = higher value;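 also: cells exposed for 96 hours before readout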
[9] = growth inhibition, single agents and combos, HTB85, cell-based, BGB or cisplatin IC20 combos, synergistic combos for chromothripsis tumors (AID 1671453); conditions: HTB85 osteosarcoma cells, drug combinations, stronger effect = higher value;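 also: cells exposed for 96 hours before readout; 0% = vehicle DMSO and 100% = high DMSO killing control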
[10] = growth inhibition, single agents and combos, CRL2098, cell-based, BGB or cisplatin IC20 combos, synergistic combos for chromothripsis tumors (AID 1671454); conditions: CRL2098 osteosarcoma cells, drug combinations, stronger effect = higher value;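 also: cells exposed for 96 h before readout; 0% = vehicle DMSO and 100% = killing by high DMSO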
[11] = growth inhibition, single agents and combos, HD-MB03, cell-based, BGB or cisplatin IC20 combos, synergistic combos for chromothripsis tumors (AID 1671455; in the data active = inhibition above about 83%;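 also: 0% = vehicle DMSO and 100% = high DMSO as cytotoxic control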); conditions: HD-MB03 medulloblastoma cells, stronger effect = higher value
[12] = growth inhibition, single agents and combos, UWB1.289, cell-based, BGB or cisplatin combos, synergistic combos for chromothripsis tumors (AID 1671456); conditions: UWB1.289 ovarian carcinoma cells, stronger effect = higher value;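 also: cells exposed to compound for four days; 0% = vehicle DMSO and 100% = killing by high DMSO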
[13] = growth inhibition, single agents and combos, LFS_MB_2R, cell-based, cisplatin combos, synergistic combos for chromothripsis tumors (AID 1671457); conditions: LFS_MB_2R medulloblastoma cells, stronger effect = higher value;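 also: cells exposed to compound for four days before readout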
[14] = growth inhibition, MDA-MB-436, cell-based, BGB or cisplatin combos, synergistic combos for chromothripsis tumors (AID 1671458; call rule not given here;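 also: cells exposed for 96 hours; 0% = vehicle DMSO and 100% = killing by high DMSO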); conditions: MDA-MB-436 breast carcinoma growth inhibition, drug combinations, stronger effect = higher value
[15] = UWB1.289_BRCA1 ovarian cancer growth, cell-based, BGB or cisplatin combinations (AID 1671459); conditions: UWB1.289 BRCA1 ovarian carcinoma, drug combinations, stronger effect = higher value
[16] = drug combination toxicity in non-malignant astrocytes – cell-based, BGB or cisplatin IC20 combos, cytotoxicity control for chromothriptic childhood tumor combination screen (AID 1671460); conditions: Human astrocytes, viability inhibition, drug combinations, at 0.5 µM, stronger effect = higher value;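 also: cells exposed to compounds for 96 hours before viability readout; 0% = vehicle and 100% = killing control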
[17] = BT084 cell growth, single and combined drugs, ICGC_MB145, cisplatin and BGB IC40 combos (AID 1671461); conditions: BT084 medulloblastoma cells, drug combinations, stronger effect = higher value;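 also: cells exposed to drugs for 96 hours; 0% = vehicle DMSO and 100% = high DMSO full killing control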
[18] = RCMB18 cell growth, single agent and combined, cisplatin and BGB IC40 combos (AID 1671462); conditions: RCMB18 medulloblastoma cells, stronger effect = higher value;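 also: cells exposed to compound for four days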
[19] = CRL1545 cell growth, single agent and combined, cisplatin and BGB IC20 combos (AID 1671464); conditions: CRL1545 osteosarcoma cells, stronger effect = higher value;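 also: cells exposed to compound for 96 hours before readout; 0% = vehicle DMSO and 100% = high DMSO killing control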
[20] = measured here: combination with BGB IC40, at 0.05 µM
[21] = measured here: with BGB IC20 combination, at 0.5 µM
[22] = measured here: with cisplatin IC20 combination, at 0.5 µM
[23] = measured here: combination with cisplatin, at 0.5 µM
[24] = measured here: combination with cisplatin, at 5 µM

c1cc(Nc2cc(C3CC3)[nH]n2)nc(Nc2ccc3nc[nH]c3c2)n1
AC50 [1]: 468 nM (active)
AC50 [2]: 590 nM (active)
AC50 [3]: 742 nM (active)
IC50 [4]: 1.48 µM (active)
inhibition ([5]; at 0.5 µM, stronger effect = higher value): -28.9% (inactive)
inhibition ([5]; measured here: combination with BGB IC20, at 0.005 µM): -28.7%
inhibition ([5]; measured here: combination with BGB IC40, at 0.005 µM): 66.9%
inhibition [5, 20]: 3.2%
inhibition ([5]; measured here: combination with cisplatin, at 0.5 µM, stronger effect = higher value): -45.7%
inhibition ([5]; measured here: combination with cisplatin, at 5 µM, stronger effect = higher value): 97.7%
inhibition ([6]; BGB combo, at 5 µM): 80.3%
inhibition ([6]; at 0.5 µM): 13.6% (inactive)
inhibition ([6]; cisplatin combo, at 5 µM): 56.8%
inhibition [6, 21]: 15.5%
inhibition [6, 22]: 11.8%
inhibition ([6]; single agent, at 5 µM): 65%
inhibition ([7]; BGB IC20 combo, at 0.005 µM): 91.8%
inhibition ([7]; BGB IC40 combo, at 0.005 µM): 91.5%
inhibition ([7]; BGB IC40 combo, at 0.05 µM): 101%
inhibition ([7]; at 0.5 µM): -13.7% (inactive)
inhibition ([7]; cisplatin combo, at 0.05 µM): 102%
inhibition ([7]; cisplatin combo, at 0.5 µM): -28%
inhibition ([7]; cisplatin combo, at 5 µM): -12.8%
inhibition ([7]; measured here: 5 uM single agent, at 5 µM): -7.27%
inhibition ([8]; at 0.5 µM): 96.2% (active)
inhibition [8, 20]: 10.7%
inhibition [8, 23]: 97.7%
inhibition [8, 24]: 98.3%
inhibition ([9]; at 0.5 µM): 92.1% (active)
inhibition ([9]; measured here: with BGB IC20, at 0.5 µM): 97.4%
inhibition ([9]; measured here: with BGB IC20, at 5 µM): 98.4%
inhibition ([9]; measured here: with cisplatin IC20, at 0.5 µM): 83.5%
inhibition ([9]; measured here: with cisplatin IC20, at 5 µM): 99.3%
inhibition ([9]; single agent, at 5 µM): 99.5%
inhibition ([10]; at 0.5 µM): 28.9% (inactive)
inhibition ([10]; measured here: combination with BGB at IC20, at 0.5 µM): 57.3%
inhibition ([10]; measured here: combination with cisplatin at IC20, at 0.5 µM): 27.4%
inhibition ([11]; at 0.5 µM): 31.9% (inactive)
inhibition ([11]; measured here: combo with BGB at IC20, at 0.5 µM): 43.7%
inhibition ([11]; measured here: combo with cisplatin at IC20, at 0.5 µM): 6.87%
inhibition ([12]; at 0.5 µM): 67.4% (inactive)
inhibition ([12]; measured here: inhibition with BGB combination, at 0.05 µM): 37.1%
inhibition ([12]; measured here: inhibition with cisplatin combination, at 0.05 µM): -9.86%
inhibition ([13]; at 0.5 µM): 80.7% (active)
inhibition [13, 23]: 87.3%
inhibition [13, 24]: 91.1%
inhibition ([14]; at 0.5 µM): 23.1% (inactive)
inhibition ([14]; measured here: BGB combination, at 0.5 µM): 22.4%
inhibition ([14]; measured here: BGB combination, at 5 µM): 75.1%
inhibition ([14]; measured here: cisplatin combination, at 0.5 µM): 5.08%
inhibition ([14]; measured here: cisplatin combination, at 5 µM): 88.8%
inhibition ([15]; BGB combination, concentration series, at 5 µM): 73.5%
inhibition ([15]; at 0.5 µM): 79.3% (inactive)
inhibition ([15]; cisplatin combination, concentration series, at 5 µM): 72.2%
inhibition [16]: 14.6% (inactive)
inhibition ([16]; measured here: combo with BGB IC20): 33.6%
inhibition ([16]; measured here: combo with cisplatin IC20): -4.62%
inhibition ([17]; at 0.5 µM): 44.8% (inactive)
inhibition ([17]; cisplatin combination, at 0.5 µM): 31.8%
inhibition ([17]; cisplatin combination, at 5 µM): -81%
inhibition ([17]; measured here: BGB IC40 combination 0.05 uM, at 0.05 µM): -10.1%
inhibition ([17]; single agent, at 5 µM): 22.9%
inhibition ([18]; at 0.5 µM): 73.8% (inactive)
inhibition ([18]; cisplatin combo, at 5 µM): 83.5%
inhibition ([18]; measured here: BGB IC40 combination, at 0.05 µM): 22.4%
inhibition [18, 23]: 76.4%
inhibition ([18]; single agent, at 5 µM): 84.3%
inhibition ([19]; at 0.5 µM): -7.32% (inactive)
inhibition [19, 21]: -9.54%
inhibition [19, 22]: -7.92%
inhibition ([19]; single agent, at 0.05 µM): -26.3%
inhibition ([19]; single agent, at 5 µM): 81.3%
